This is a sample that favours compounds with a hit; in the whole collection about 1.4% have one here.
A3G deaminase = blocks human APOBEC3G single-stranded DNA deamination; 0.28% of 330,000 active; inhibition, % at 20 µM; recombinant A3G, ssDNA deamination FAM/TAMRA fluorescence;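 active = inhibition of at least 40% at 20 µM, with no more than 30% in the related APOBEC3A deaminase screen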;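 also: plate controls were DMSO wells with A3G for no effect and wells lacking A3G enzyme for full effect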
A3A deaminase = human APOBEC3A DNA deaminase inhibition. AID 493011. inhibition, % at 20 µM. recombinant A3A, FAM/TAMRA ssDNA deamination fluorescence. P31941. 0.41% of 330,000 active;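 active = at least 40% inhibition at 20 µM here, with at most 30% in a related deaminase screen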;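 also: plate controls were A3A with DMSO for no effect and wells lacking A3A enzyme for full effect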
HDAC3 inh = inhibitors of human histone deacetylase 3. O15379. recombinant HDAC3, fluorogenic peptide/trypsin coupled, fluorescence. inhibition, % at 8.3 µM. 0.15% of 320,000 active. AID 2718; in the data active = inhibition above about 26%, passing the limit was not always enough; inconclusive = no clear call, values can overlap the other calls
Target sequence (O15379 whole entry, looked up): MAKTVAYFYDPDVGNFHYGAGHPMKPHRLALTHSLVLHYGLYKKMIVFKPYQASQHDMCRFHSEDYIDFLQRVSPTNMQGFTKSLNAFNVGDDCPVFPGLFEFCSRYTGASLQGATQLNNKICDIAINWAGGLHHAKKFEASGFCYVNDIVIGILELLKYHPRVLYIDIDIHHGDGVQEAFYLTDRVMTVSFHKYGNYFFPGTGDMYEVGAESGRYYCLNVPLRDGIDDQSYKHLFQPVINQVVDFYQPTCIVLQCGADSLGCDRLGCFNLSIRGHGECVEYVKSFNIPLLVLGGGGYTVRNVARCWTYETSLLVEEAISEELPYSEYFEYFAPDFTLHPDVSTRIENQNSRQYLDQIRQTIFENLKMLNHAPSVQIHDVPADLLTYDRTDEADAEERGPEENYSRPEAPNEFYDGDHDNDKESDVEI
LANA-H2A inh = blocks KSHV LANA binding to histone H2A/H2B. inhibition, % (test concentration not listed). cell-free LANA-H2A/H2B peptide, fluorescence polarization. 0.6% of 320,000 active. AID 2629; in the data active = inhibition mostly above about 10%, no sharp cut-off; inactive = mostly below about 6.7%
An asterisk follows results filed as active.

For CCC(=O)c1ccc(CCCCCC(=O)O)s1 the results were A3G deaminase 4, A3A deaminase 7, HDAC3 inh -2 and LANA-H2A inh 1.
N#CC1(NC(=O)COC(=O)c2nc(Cl)c(Cl)c(N)c2Cl)CCCCC1 was read as A3G deaminase -8, A3A deaminase 2, HDAC3 inh 2 and LANA-H2A inh 14*.
`CC(OC(=O)c1ccc(S(=O)(=O)N(C)C)cc1)C(=O)Nc1ccc(Cl)cn1` (stereo not given) gave A3G deaminase -11, A3A deaminase -3, HDAC3 inh 2 and LANA-H2A inh 12*.
COc1cc(CN2CCC(n3nccc3NC(=O)c3ccc4c(c3)OCO4)CC2)ccc1O was read as A3G deaminase -5, A3A deaminase 2, HDAC3 inh 6 and LANA-H2A inh 47*.
Nc1cccc(N2C(=O)c3cccc4c(N)ccc(c34)C2=O)c1 was read as A3G deaminase -24, A3A deaminase -9 and LANA-H2A inh 26*.
`C=C[C@H]1CN2CC[C@H]1C[C@H]2[C@H](O)c1ccnc2ccc(OC)cc12` gave A3G deaminase -5, A3A deaminase -2, HDAC3 inh -5 and LANA-H2A inh 0.
Screening COc1ccc(OC)c(N2C(=O)CC(NNC(=O)c3ccc4c(c3)OCO4)C2=O)c1 (stereo not given) returned A3G deaminase -8, A3A deaminase 3, HDAC3 inh -3 and LANA-H2A inh 6.
`Cc1cc(NC(=O)c2ccno2)no1` gave A3G deaminase -8, A3A deaminase -4, HDAC3 inh -1 and LANA-H2A inh 4.
Screening CN(CC(=O)Nc1cccc(F)c1)C(=O)c1ccc2c(c1)CC(c1ccccc1)OC2=O (stereo not given) returned A3G deaminase -9 and A3A deaminase -1.
`Cc1ccsc1/C=N/n1c(-c2cccnc2)n[nH]c1=S` gave A3G deaminase 40, A3A deaminase -7, HDAC3 inh -7 and LANA-H2A inh 4.
Screening CN(C)c1cccc(C(=O)OCC(=O)NC2CCCC2)c1 returned A3G deaminase -6, A3A deaminase -2, HDAC3 inh 10 and LANA-H2A inh -5.
For Cc1ccc(S(=O)(=O)N2CCOC2CNC(=O)C(=O)NCCc2c[nH]c3ccccc23)cc1 (stereo not given) the results were A3G deaminase -5, A3A deaminase -6, HDAC3 inh 0 and LANA-H2A inh 42*.
`CC(=O)N1CCc2c(sc(NC(=O)CCS(=O)(=O)c3ccccc3)c2C(N)=O)C1` gave A3G deaminase -7, A3A deaminase -6, HDAC3 inh -5 and LANA-H2A inh 33*.
Screening COc1cccc(NC(=O)CN(C)C(=O)[C@@H]2CCCN2C(=O)c2cccs2)c1 returned A3G deaminase -2, A3A deaminase -2, HDAC3 inh -3 and LANA-H2A inh -2.
For C/C(CC(=O)Nc1cccc(Cl)c1Cl)=N\NC(=O)C(=O)N1CCCC1 the results were A3G deaminase -9, A3A deaminase -2, HDAC3 inh 1 and LANA-H2A inh -3.
`CCCCC[C@H]1CN(Cc2ccccc2)C(=O)[C@@H]1CC(=O)NCc1ccc(OC)cc1` gave A3G deaminase 17, A3A deaminase 3, HDAC3 inh 13 and LANA-H2A inh 1.
CS(=O)(=O)C1=NSC2=NC(=O)/C(=C\c3cccn3-c3ccc(Cl)cc3)C(=N)N21 was read as HDAC3 inh 0 and LANA-H2A inh 48*.
Screening CN(C(=O)c1ccc2c(c1)OCO2)C1(C)CCS(=O)(=O)C1 (stereo not given) returned A3G deaminase 15, A3A deaminase 1, HDAC3 inh -8 and LANA-H2A inh 14*.
Screening C=CC[C@H](CC(=O)N[C@H](CO)Cc1ccccc1)C(=O)N[C@@H](COC(=O)[C@@H](CC=C)CC(=O)OC(C)(C)C)Cc1c[nH]c2ccccc12 returned A3G deaminase -8, A3A deaminase -1, HDAC3 inh 32* and LANA-H2A inh 19*.
Screening Cc1ccc(-n2c(C)n[nH]c2=S)cc1 returned HDAC3 inh 3 and LANA-H2A inh -4.
For CC1(C)CC2(CCO1)OC(=O)CC2C(=O)Nc1c(Cl)cccc1Cl (stereo not given) the results were A3G deaminase -9, A3A deaminase -3, HDAC3 inh -2 and LANA-H2A inh -2.
Cc1ccc(C)c(NC(=O)CCC(=O)N/N=C/c2cc([N+](=O)[O-])ccc2O)c1 was read as A3G deaminase -5, A3A deaminase -1, HDAC3 inh 6 and LANA-H2A inh -1.
Screening COC(CNC(=O)C(=O)NCC1OCCN1C(=O)c1ccc(Cl)cc1)OC (stereo not given) returned A3G deaminase 4, A3A deaminase 0, HDAC3 inh 2 and LANA-H2A inh 11*.
`CN1CCC(=NNC(=O)CN(c2ccccc2)S(=O)(=O)c2ccccc2)CC1` gave A3G deaminase -6, A3A deaminase -2, HDAC3 inh 4 and LANA-H2A inh -4.
For O=C(O)CCNC(=O)CCCn1nnc2ccccc2c1=O the results were A3G deaminase -7, A3A deaminase -8, HDAC3 inh -8 and LANA-H2A inh 92*.
CCC1(c2ccc(F)cc2)NC(=O)N(CC(=O)NC2CCCCCC2)C1=O (stereo not given) was read as A3G deaminase -10, A3A deaminase -3, HDAC3 inh 3 and LANA-H2A inh -4.
COc1cc2c(cc1OC)[C@@H]1Cc3cc4c(cc3[C@H](C2)N1C)OCO4 was read as A3G deaminase -12, A3A deaminase -4, HDAC3 inh 34* and LANA-H2A inh -14.
CCOc1ccc(/C=C2\CCCc3c2nc2ccccc2c3C(=O)O)cc1OC was read as A3G deaminase -34, A3A deaminase -14, HDAC3 inh 5 and LANA-H2A inh 121*.
For Cc1ccc(OC(C)C(=O)Nc2ccccc2C(=O)N2CCN(C)CC2)cc1 (stereo not given) the results were A3G deaminase -5, A3A deaminase -1, HDAC3 inh 0 and LANA-H2A inh 4.
For COc1ccc(CCn2nnnc2C(c2ccc(Cl)cc2)N2CCN(C)CC2)cc1OC (stereo not given) the results were A3G deaminase -3, A3A deaminase 1, HDAC3 inh 7 and LANA-H2A inh 3.
Screening Cc1ccc(OCc2nnc(SC(C)C(=O)O)n2Cc2ccccc2)cc1 (stereo not given) returned A3G deaminase -5, A3A deaminase 0, HDAC3 inh -2 and LANA-H2A inh 11*.
Screening COc1cc(C=NCC2OCCc3ccccc32)cc(OC)c1 (stereo not given) returned A3G deaminase 3, A3A deaminase -4, HDAC3 inh -1 and LANA-H2A inh 18*.
`Cc1nc(SCC(=O)N2CCN(c3ccccn3)CC2)c(C#N)c(C)c1C` gave A3G deaminase -3, A3A deaminase 1, HDAC3 inh -1 and LANA-H2A inh 3.
For COc1cc(C(=O)O/N=C2\C=CC(=O)C(C)=C2)cc(OC)c1OC the results were A3G deaminase -10, A3A deaminase -2, HDAC3 inh 62* and LANA-H2A inh 1.
`Cc1nnc(NC(=O)C2CC(=O)N(c3ccc4c(c3)OCCO4)C2)s1` (stereo not given) gave A3G deaminase -4, A3A deaminase 0, HDAC3 inh 0 and LANA-H2A inh 21*.
